This is one part of a sample in which hits are shown more often than they occur.
Pf Dd2 growth: blocks in vitro growth of P. falciparum Dd2; P. falciparum Dd2 growth, SYBR Green, 72 h; hit rate 4.3% among 120,000; Potency, µM (top dose mostly 28.9 µM), for inactives: top-dose activity, negative = inhibition, most hits filed as inhibitors; active means well fitted inhibition curve with a large enough effect;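 further: plate controls were DMSO vehicle for no effect and reference drug for full effect; nearly all actives have a fitted effect of over 65% in size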
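Readout: SYBR Green fluorescence, 485 nm excitation, 535 nm emission, after ~16 h lysis at 37C. Before that, Dd2-infected red cells (2.5% hematocrit) grew 72 h with compound, 29 uM top final concentration.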
* = called active by the depositor; i = inactive; [ ] = dose if it differs, or a comment. Potency means the concentration at half of the fitted maximal effect.

SMILES | Pf Dd2 growth
COc1ccc(-c2nc(-c3c(C)noc3C)cc3c2cc(-c2ccccc2)n3C)cn1 | -26%[44.1 µM]
Cc1ccc(-c2noc([C@@H]3CCCN3C(=O)c3ccc(Cl)cc3)n2)cc1 | 16%
O=C(Nc1ccnn1C1CCN(Cc2ccc(OC3CCCC3)cc2)CC1)C1CC1 | -4%
Cc1ccsc1CN1CCc2c(sc3ncnc(N(C)C)c23)C1 | 5µM*
O=C1NC2(CCN(Cc3ccncc3)C2)Oc2ccccc21 (stereo not drawn) | 14%[44.1 µM]
O=C1c2c(nc(COc3cccc(Cl)c3)n2Cc2ccccc2)NCCN1CCOc1ccccc1 | -22%
COCC1CN(C(=O)CCc2cccc(OC)c2)CC12CCNCC2 (stereo not drawn) | 33%
C[C@@H](NC(=O)c1cccnc1)c1onc(-c2cccnc2)c1C(=O)O | 20%[44.1 µM]
O=c1[nH]ccn1C1CCN(Cc2ccccc2)CC1 | 16%[44.1 µM]
COc1ccccc1C(=O)N1CCCCCC1c1nc(C)no1 (stereo not drawn) | 13%
O=C1CCC2(CCN(c3nc4ccccc4s3)CC2)CN1Cc1cccnc1 | -23%
COCC(=O)N(C)C1CCCc2ccccc21 (stereo not drawn) | -23%[44.1 µM]
Cc1ccccc1Nc1nn2c(=O)c3ccc(C(=O)N4CCCC(C)C4)cc3nc2s1 (stereo not drawn) | i
CCN(CC)Cc1nc(C2(O)CCN(C3CCN(C(C)=O)CC3)CC2)cs1 | i
O=C(Cc1ccc(F)cc1)N1CCC(c2nc3c(nnn3Cc3ccc(Cl)cc3)c(=O)[nH]2)CC1 | 14µM*
CCOC(=O)C1CCCCN1C(=O)c1cn(C(c2ccccc2)c2ccccc2)nn1 (stereo not drawn) | -14%
CCOC(=O)c1cccc(Nc2cc(-c3ccccc3)ncn2)c1 | 6%
C[C@@H](NC(=O)C1CC1)c1onc(-c2ccc(Cl)cc2)c1C(=O)O | -14%[44.1 µM]
CC(C)c1ccc(S(=O)(=O)c2nnn3c2nc(N2CCN(C)CC2)c2sccc23)cc1 | i
CCn1ncc(N2CCC(NC(=O)c3ccc(C)c(C)c3)CC2)cc1=O | -10%
CC(C)c1nc2c(NC(=O)COc3ccccc3)cccn2n1 | i
CC1=C[C@@H](CNS(=O)(=O)c2cccs2)[C@H](C(C)C)C[C@H]1CC(=O)NCc1ccc(C#N)cc1 | i
Cc1ccc(C(=O)N2CCc3nc(C4CC4)nc(-c4ccc(Cl)cc4)c3CC2)cc1 | -15%
COc1ccc(N(Cc2cccs2)C(=O)c2ccco2)cc1 | 10µM*
CCN(CC)C(=O)C(C)[C@@H]1CC[C@@]2(C)CC[C@H](NC(=O)CC(C)(C)C)[C@@H](C)[C@@H]2[C@H]1O (stereo partly drawn) | i
SMILES | Pf Dd2 growth
Cc1nc(-c2ccc(Cl)cc2)n(Cc2ccc(F)cc2F)c(=O)c1CCO | i
Cc1ncncc1C(=O)N1CCOC(CC(c2ccccc2)c2ccccc2)C1 (stereo not drawn) | -17%
CCOc1ccccc1NC(=O)C[C@H]1NC(=O)c2ccccc2NC1=O | -8%
COc1ccc(-c2noc([C@@H]3C[C@H](NC(=O)c4ccc(F)cc4)CN3C)n2)cc1 | i
COc1cccc(N2C(=O)NC(=NC3CCCCC3)C23CCCN([S+](=O)([O-])c2cccc(C(F)(F)F)c2)C3)c1 (stereo not drawn) | 13µM*
O=C1NC2(CCN(Cc3ccccn3)C2)Oc2ccccc21 (stereo not drawn) | -8%[44.1 µM]
CN(C)C(=O)C1CN(C(=O)c2ccccc2Br)CC12CCOCC2 (stereo not drawn) | 18%
CN1C(=O)c2ccccc2Sc2ccc(NC(=O)N3CCN(c4cccc(Cl)c4)CC3)cc21 | 13µM*
COc1cccc(C2C(C(=O)Nc3ccc(Cl)cc3)=C(C)Nc3nc4ccccc4n32)c1 (stereo not drawn) | -22%
COc1ccc(C(=O)N2CCOC[C@H](Oc3ccc(C(F)(F)F)cn3)C2)cc1 | 5%[44.1 µM]
COc1ccccc1C(O)c1nc(Nc2ccc(C(C)C)cc2)n[nH]1 (stereo not drawn) | i
COC(=O)c1ccc(Cl)cc1NC(=O)N1CCC(CN2CCC(C)CC2)CC1 | 10µM*
Cc1noc([C@@H]2CC(F)(F)CN2S(=O)(=O)c2ccccc2)n1 | 18%
Fc1cccc(-c2cc3c(cn2)CN(Cc2ccncc2)CCN3)c1 | i
O=C(c1ccnc(CC2CC(=O)N(c3ccccc3)C2)c1)N1CCCCC1 (stereo not drawn) | -10%
COc1ccc(Cl)cc1NC(=O)N(C)CC1CCOCC1 | -25%
CC(C)C1CN(C(=O)CNC(=O)N(C)C)CCCN1Cc1ccc(F)cc1 (stereo not drawn) | -19%
Cc1ccc(C(=O)N2C(C(=O)NCC(C)C)COC23CCN(C(=O)c2cccc(Cl)c2)CC3)cc1 (stereo not drawn) | 10µM*
Cn1ncc(N2CCCC(C(=O)O)C2)cc1=O (stereo not drawn) | 28%
CCOc1ccc(NC(=O)Cn2cc(C(=O)c3ccccc3)c(=O)c3cc4c(cc32)OCO4)cc1 | -1%
FC1(F)C[C@@H](c2nnc(C3CC3)o2)N(C2CCSCC2)C1 | i
Cc1cccc2nnc(N3CCN(C(=O)c4ccco4)CC3)n12 | i
O=C1NC(=NC2CCCCC2)C2(CCN(CC3CCCCC3)C2)N1c1cc(F)cc(F)c1 (stereo not drawn) | 5µM*
CCC(=O)N1CCC2(CC1)CC(N(Cc1ccccc1)C1CC1)CCO2 (stereo not drawn) | -20%
O=C1CC(c2ccccc2)N(C(=O)CNC(=O)C2CC2)CCCCCCN1 (stereo not drawn) | 22%
SMILES | Pf Dd2 growth
CCC(Sc1nc2ccccc2c(=O)n1CCc1ccc(OC)c(OC)c1)C(=O)N(CC)CC (stereo not drawn) | -5%
COc1ccc(NC(=O)C2Cc3ccccc3CN2S(=O)(=O)c2ccccc2)cc1OC (stereo not drawn) | -25%
CS(=O)(=O)c1ncc(Cl)c(C(=O)N(Cc2ccc(Cl)cc2)Cc2ccco2)n1 | i[5.79 µM]
CC(NC(=O)C1CCN(C(=O)c2ncn3c2COC(c2ccc(Cl)cc2)C3)CC1)c1ccccc1 (stereo not drawn) | -16%
O=C(O)[C@@H]1CN(C(=O)CCc2ccc(=O)[nH]n2)C[C@H]1C1CC1 | 5%
COc1ccc(-c2ccc3nnc(CNC(=O)c4cc(F)ccc4F)n3n2)cc1 | i
CC(C)Oc1ccc(C(=O)N2CCC3(CC2)C(=O)N(C)c2ccccc23)cc1 | 8.9µM*
O=C1C(N2CCN(S(=O)(=O)c3cc(F)ccc3F)CC2)CCN1Cc1cccnc1 (stereo not drawn) | -10%
O=C(CCc1ccccc1)N1CCC(N2CC3CC(C2)[C@H]2CCCC(=O)N2C3)CC1 (stereo partly drawn) | 10%
O=C1[C@@H]2C[C@@H](CN2C(=O)c2ccccc2)Oc2ccccc2N1Cc1ccccc1 | -12%[44.1 µM]
COc1ccc(Nc2nc3c(S(=O)(=O)c4ccccc4)nnn3c3ccc(Cl)cc23)cc1OC | 7%
CCNC(=O)Nc1ccc(OCC(=O)NC2CCCC2)nc1 | 31%
Cc1ccc(CN(C)Cc2cnc(S(=O)(=O)C(C)C)n2CCc2ccccc2)o1 | -27%
CN(C)S(=O)(=O)c1ccc(C(=O)N2CC(=O)Nc3ccc(Br)cc3C2c2ccc(F)cc2)cc1 (stereo not drawn) | 0%
COc1cc(CN2C[C@@H]3C(=O)N(CCc4ccccc4)C(=O)[C@@H]3C2)cc(OC)c1 | i
CCC1c2nccn2CCCN1C(=O)CCn1nc(C)cc1C (stereo not drawn) | 17%

High-throughput results from PubChem.
